Experimental data: PubChem BioAssay (NCATS)
Results filed as inconclusive are left out. Calls of active or inactive are those of the source. Calls come from the whole dose curve; as a rule, active = well fitted inhibition curve with a large enough effect; inconclusive = small, poorly fitted or top-dose-only effect; inactive = flat fitted curve, though single readings scatter.

The molecules below were run on HACAT (assay: qHTS assay to identify novel small-molecules to repurpose for Merkel cell carcinoma treatment (AID 1296009; note: nearly all actives have a fitted effect of over 60% in size)). Details: MCC and control cell lines, CellTiter-Glo viability, 72 h; at 44.8 µM (top of the series) unless noted.
Outline: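 qHTS format: cells treated with library compounds in DMSO across 8 (NPC) or 11 (MIPE) concentrations. Readout after 72 hr at 37 degree celsius was CellTiter-Glo luminescence.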
For `COc1cc2c(cc1O)C(c1ccc(O)cc1)C(C)C(C)C2` (stereo unspecified), the outcome was “inactive”.
`COc1c(O[C@@H]2O[C@H](CO)[C@@H](O)[C@H](O)[C@H]2O)c(CCC(=O)O)cc2ccoc12` was tested, and the outcome was “inactive”.
`C=C1[C@H](OC(C)=O)[C@H]2[C@@H](OC(=O)c3ccccc3)[C@@H](C)C[C@]2(O)[C@@H](OC(C)=O)[C@H](C)/C=C/C(C)(C)C(=O)[C@H](OC(C)=O)[C@H]1OC(C)=O` was tested, and the outcome was “inactive [at 17.4 µM]”.
`CC1(C)CCC[C@@]2(C)[C@H]1[C@H](O)C=C(CO)[C@]2(O)CO` was tested, and the outcome was “inactive”.
`NC(=O)[C@@H]1CC[C@H](c2ccc(OCc3ccccc3F)cc2)N1` was tested, and the outcome was “inactive”.
For `CC1=C(CC/C(C)=C/C(=O)O)[C@@]2(C)CCCC(C)(C)C2CC1=O` (stereo partly specified), the outcome was “inactive”.
`COc1ccc(-c2ccn(CC[C@](C)(C(=O)NO)S(C)(=O)=O)c(=O)c2)c(F)c1` was tested, and the outcome was “inactive”.
`CC(O)CCc1ccc(O[C@@H]2O[C@H](CO)[C@@H](O)[C@H](O)[C@H]2O)cc1` (stereo partly specified) was tested, and the outcome was “inactive”.
`O=C(O)Cc1cn([C@@H]2O[C@H](CO)[C@@H](O)[C@H](O)[C@H]2O[C@@H]2O[C@H](CO)[C@@H](O)[C@H](O)[C@H]2O)c2ccccc12` was tested, and the outcome was “inactive [at 17.4 µM]”.
`C/C(=C\C(=O)C[C@@]12C(=O)O[C@]3(C)CC[C@H]1C[C@H]23)C(N)=O` was tested, and the outcome was “inactive”.
With `C[C@@H]1C[C@@H](O)[C@@]2(CO)C(CO)=CCC[C@@H]2[C@@]12C[C@@H](c1ccoc1)OC2=O` the outcome was “inactive”.
